Experimental data: PubChem BioAssay
For part of these data: Potency and affinity values are given separately. The source made the active and inactive calls.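 The calls were made as follows, unless noted: active = fluorescence ratio normalized to control raised more than 50% in primary screen plus both repeat runs; inactive = the rest.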

Columns and labels:
[1] = system: TRPC4 beta (transient receptor potential cation channel C4), mouse; test: TRPC4 cation channel opening, retest – cell-based, Fluo4 calcium, HEK293 TRPC4beta/mu-opioid, duplicates, 10 µM, confirmation (AID 2426); conditions: Fluo4 calcium fluorescence, at 10 µM; stronger effect = higher value
[2] = system: transient receptor potential cation channel C4 beta (TRPC4), mouse; test: TRPC4 cation channel opening, second retest – cell-based, second round, Fluo4, HEK293 TRPC4beta/mu-opioid, 1 µM, confirmation (AID 2461;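 active = primary screen active and over 50% activation in each of two duplicate runs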); conditions: Fluo4 calcium fluorescence, at 1 µM; stronger effect = higher value
[3] = system: TRPC4 (transient receptor potential cation channel C4 beta), mouse; test: potentiation of DAMGO EC20 TRPC4 response – cell-based, second round, Fluo-4, HEK293 TRPC4beta/mu-opioid, 1 µM, confirmation (AID 2554;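 active = primary screen hit whose fluorescence ratio, in both repeats, exceeds the weak agonist control mean by 3 SD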); conditions: DAMGO EC20, Fluo-4 calcium flux, at 1 µM; stronger effect = higher value
[4] = system: TRPC4 beta (transient receptor potential cation channel C4), mouse; test: potentiation of DAMGO EC20 TRPC4 response – cell-based, Fluo-4, HEK293 TRPC4beta/mu-opioid, confirmation (AID 2555;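 active = primary screen hit whose calcium fluorescence ratio, in both repeats, exceeds the weak agonist control mean by 3 SD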); conditions: DAMGO EC20, Fluo-4 calcium flux, at 10 µM; stronger effect = higher value
[5] = target: Short transient receptor potential channel 4 (Mus musculus) (UniProt Q9QUQ5); test: blockers of DAMGO-evoked TRPC4 calcium flux – cell-based, Fluo4, HEK293 TRPC4beta/mu-opioid, confirmation (AID 2636;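 active = calcium signal cut by more than 3 SD below the full-agonist control yet still positive, in both repeats and the earlier primary screen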); conditions: at 10 µM; stronger effect = higher value
[6] = target: Short transient receptor potential channel 4 (Mus musculus) (UniProt Q9QUQ5); test: blockers of DAMGO-evoked TRPC4 calcium flux – cell-based, second round, Fluo4, HEK293 TRPC4beta/mu-opioid, 1 µM, confirmation (AID 2637;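 active = calcium signal ratio cut to more than 3 SD under the fully stimulated control mean yet still positive, in both repeats and the primary screen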;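 as to inhibition: percent of integrated ratio relative to wells lacking test compound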); conditions: at 1 µM; stronger effect = higher value
[7] = target: Short transient receptor potential channel 4 (Mus musculus) (UniProt Q9QUQ5); test: calcium entry via TRPC4 opening agents – cell-based, HEK293 TRPC4/mu-opioid, Fluo-4 calcium, dose response (AID 434937;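 active = primary screen activator hit with a dose response curve and TRPC4 channel activation at any tested dose; inactive = no activation, no dose response, or not a primary hit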)
[8] = target: Short transient receptor potential channel 4 (Mus musculus) (UniProt Q9QUQ5); test: potentiation of DAMGO-evoked TRPC4 calcium signal – cell-based, HEK293 TRPC4/mu-opioid, Fluo-4 calcium, EC20 DAMGO, dose response (AID 434941;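 active = earlier screen potentiator hit that boosts the TRPC4 ion channel at some dose, with a dose response; inactive = no potentiation, no dose response, or not a prior hit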;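 also: calcium entry triggered by an EC20 dose of DAMGO at the co-expressed mu-opioid receptor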)
[9] = target: Short transient receptor potential channel 6 (Mus musculus) (UniProt Q61143); test: TRPC6 blockade by TRPC4 inhibitor hits – cell-based, HEK293, membrane potential dye, duplicate, selectivity assay for TRPC4 inhibitor project, confirmation (AID 434948;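 active = active in primary screen and both duplicates, each dropping signal beyond three positive-control SD with fluorescence still positive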); conditions: HEK293 TRPC6, membrane potential dye fluorescence, at 10 µM, stimulated with maximal-effect acetylcholine; stronger effect = higher value
[10] = target: Short transient receptor potential channel 6 (Mus musculus) (UniProt Q61143); test: TRPC6 opening by TRPC4 activator hits – cell-based, HEK293, membrane potential dye, duplicate, selectivity assay for TRPC4 activator project, confirmation (AID 434950;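 active = membrane potential signal rise above negative control mean plus 3 SD in both duplicates, also active in the earlier TRPC4 screen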); conditions: HEK293 TRPC6, membrane potential fluorescence, at 10 µM; activation: stronger effect = higher value; outcome: activation
[11] = target: Short transient receptor potential channel 6 (Mus musculus) (UniProt Q61143); test: positive modulators of mouse TRPC6 channel – HEK293 cells, membrane potential dye, duplicate, selectivity assay for TRPC4 potentiator project, confirmation (AID 434952;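 active = compound raising the membrane signal above positive-control mean plus 3 SD in both repeats, and a primary screen hit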); conditions: HEK293 TRPC6, membrane potential dye fluorescence, at 10 µM, maximal acetylcholine added after compound; stronger effect = higher value
[12] = target: Short transient receptor potential channel 4 (Mus musculus) (UniProt Q9QUQ5); test: calcium flux activators in TRPC4/5HT1a cells, counter-screen for TRPC4 activator project, cell-based, second counter screen, HEK293 TRPC4/5HT1a, Fluo-4 (AID 434977;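 active = calcium signal rise above buffer-control mean plus 5 SD in both duplicates, and also a hit in the primary screen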); conditions: Fluo-4 calcium flux, at 10 µM; stronger effect = higher value
[13] = serotonin-gated TRPC4 signal block – cell-based, second counter screen, HEK293 TRPC4/5HT1a, Fluo-4, counter-screen for TRPC4 inhibitor project, confirmation (AID 434978;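 active = primary screen active whose calcium signal fell more than 3 SD beyond the full-serotonin control mean in both duplicate plates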;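 as to outcome: serotonin given first at submaximal then at maximal dose after compound preincubation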); conditions: Fluo-4 calcium flux, at 10 µM, serotonin added to trigger calcium flux; stronger effect = higher value
[14] = system: TRPC4 (mouse), co-expressed with 5HT1a in HEK293; test: enhancement of serotonin-evoked TRPC4 response – cell-based, second counter screen, HEK293 TRPC4/5HT1a, Fluo-4, counter-screen for TRPC4 potentiator project, confirmation (AID 434979;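 active = signal rise over 3 SD above mean of control wells given weak agonist, in both repeats and first screen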); conditions: Fluo-4 calcium flux, at 10 µM, serotonin added at its EC20 dose; stronger effect = higher value
[15] = nonspecific calcium rise without TRPC4 – cell-based, HEK293 mu-opioid receptor line, counter-screen for TRPC4 activator project, confirmation (AID 449723;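 active = hit in primary screen, with calcium signal over 5 SD above buffer well mean in both duplicates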;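 also: counter screen cells carry the mu-opioid receptor alone and lack TRPC4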); conditions: HEK293 mu-opioid cells, Fluo-4 calcium fluorescence, at 10 µM; stronger effect = higher value
[16] = nonspecific potentiation of DAMGO calcium response – cell-based, HEK293 mu-opioid receptor line, counter-screen for TRPC4 allosteric potentiator project, confirmation (AID 449724;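 active = calcium signal rise more than 3 SD above the low-dose agonist control mean, in both duplicate plates and the primary screen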); conditions: HEK293 mu-opioid receptor cells, Fluo-4 calcium flux, at 10 µM, compound added before EC20 DAMGO stimulus; stronger effect = higher value

Sequence of Short transient receptor potential channel 4 (Mus musculus) (Q9QUQ5 whole entry, looked up): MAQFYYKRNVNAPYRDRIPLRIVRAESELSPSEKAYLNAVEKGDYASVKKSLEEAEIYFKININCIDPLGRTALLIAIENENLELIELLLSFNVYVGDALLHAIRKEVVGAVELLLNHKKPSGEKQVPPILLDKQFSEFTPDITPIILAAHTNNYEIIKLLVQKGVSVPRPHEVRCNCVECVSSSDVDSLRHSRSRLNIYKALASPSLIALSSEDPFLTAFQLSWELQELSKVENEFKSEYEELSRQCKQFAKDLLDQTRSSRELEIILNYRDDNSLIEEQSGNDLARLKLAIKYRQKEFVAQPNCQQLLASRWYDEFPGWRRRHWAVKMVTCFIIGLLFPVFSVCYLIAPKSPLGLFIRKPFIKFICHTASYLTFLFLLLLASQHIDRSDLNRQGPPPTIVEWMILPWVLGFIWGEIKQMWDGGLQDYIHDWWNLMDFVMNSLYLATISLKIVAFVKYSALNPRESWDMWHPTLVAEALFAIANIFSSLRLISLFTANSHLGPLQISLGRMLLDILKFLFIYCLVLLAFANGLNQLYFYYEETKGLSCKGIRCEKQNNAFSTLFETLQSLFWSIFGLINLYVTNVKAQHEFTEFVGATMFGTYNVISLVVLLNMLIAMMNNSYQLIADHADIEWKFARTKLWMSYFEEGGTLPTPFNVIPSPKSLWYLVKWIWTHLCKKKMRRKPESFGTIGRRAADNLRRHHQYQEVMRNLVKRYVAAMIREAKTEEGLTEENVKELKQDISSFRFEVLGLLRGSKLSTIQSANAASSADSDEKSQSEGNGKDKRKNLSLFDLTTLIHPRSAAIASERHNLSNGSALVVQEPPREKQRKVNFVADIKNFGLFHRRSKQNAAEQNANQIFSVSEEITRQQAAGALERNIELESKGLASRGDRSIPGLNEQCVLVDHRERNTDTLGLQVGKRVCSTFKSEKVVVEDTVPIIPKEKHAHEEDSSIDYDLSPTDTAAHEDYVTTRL
Sequence of Short transient receptor potential channel 6 (Mus musculus) (Q61143 whole entry, looked up): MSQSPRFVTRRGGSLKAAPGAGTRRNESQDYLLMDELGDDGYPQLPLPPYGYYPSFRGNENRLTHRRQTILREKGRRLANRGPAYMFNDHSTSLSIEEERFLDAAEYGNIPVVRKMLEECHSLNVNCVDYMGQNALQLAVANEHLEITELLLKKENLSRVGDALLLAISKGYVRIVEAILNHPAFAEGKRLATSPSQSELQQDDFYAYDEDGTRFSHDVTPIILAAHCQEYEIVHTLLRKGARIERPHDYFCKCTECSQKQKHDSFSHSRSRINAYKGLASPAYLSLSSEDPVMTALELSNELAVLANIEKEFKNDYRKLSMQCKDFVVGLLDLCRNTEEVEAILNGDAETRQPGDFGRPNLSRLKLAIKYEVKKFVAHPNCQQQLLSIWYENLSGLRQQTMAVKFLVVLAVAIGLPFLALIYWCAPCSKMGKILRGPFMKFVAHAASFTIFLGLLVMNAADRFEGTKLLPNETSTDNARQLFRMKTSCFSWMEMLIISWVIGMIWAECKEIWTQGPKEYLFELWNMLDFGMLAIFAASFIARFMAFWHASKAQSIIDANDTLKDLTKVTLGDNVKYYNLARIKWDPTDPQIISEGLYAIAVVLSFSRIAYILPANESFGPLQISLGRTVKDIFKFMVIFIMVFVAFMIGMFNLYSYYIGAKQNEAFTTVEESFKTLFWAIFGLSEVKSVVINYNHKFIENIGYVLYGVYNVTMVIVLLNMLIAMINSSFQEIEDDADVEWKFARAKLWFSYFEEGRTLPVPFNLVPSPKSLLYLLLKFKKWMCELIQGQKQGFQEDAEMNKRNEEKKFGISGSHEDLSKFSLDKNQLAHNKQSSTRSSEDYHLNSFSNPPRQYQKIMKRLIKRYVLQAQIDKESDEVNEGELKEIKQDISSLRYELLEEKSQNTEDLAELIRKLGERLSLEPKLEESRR

Compound | outcome [1] | outcome [2] | outcome [3] | outcome [4] | outcome [5] | inhibition [6] | outcome [7] | outcome [8] | inhibition [9] | outcome [10] | outcome [11] | outcome [12] | outcome [13] | outcome [14] | outcome [15] | outcome [16] | inhibition [5] | outcome [6] | inhibition [13] | outcome [9]
Cc1ccc(-c2csc(N(CCCN(C)C)C(=O)c3ccco3)n2)cc1 | inactive | inactive | inactive | inactive | inactive | 52% (active) | inactive | inactive | 37.5% (active) | inactive | inactive | inactive | inactive | inactive | inactive | inactive |  |  |  | 
CCOc1ccc(Br)cc1/C=N/O | inactive | inactive | inactive | inactive |  |  | inactive | inactive | 27.5% (active) | inactive | inactive | inactive |  | inactive | inactive | inactive | 90% (active) | inactive | 29.2% (active) | 
COc1ccccc1N1CCN(CC(C)N(C(=O)C2CCCCC2)c2ccccn2)CC1 (stereo not given) | inactive | inactive | inactive | inactive |  | 52% (active) | inactive | inactive |  | inactive | inactive | inactive |  | inactive | inactive | inactive | 93% (active) |  | 1.31% (active) | inactive
CCOC(=O)CSc1nc2ccccc2c(=O)n1CC1CCCC1 | inactive | inactive | inactive | inactive |  |  | inactive | inactive |  | inactive | inactive | inactive |  | inactive | inactive | inactive | 84% (active) | inactive | 18.3% (active) | inactive
CC(C)C(NC(=O)c1ccc(C(C)(C)C)cc1)C(=O)NCC(c1ccccc1)N(C)C (stereo not given) | inactive | inactive | inactive | inactive |  | 70% (active) | inactive | inactive |  | inactive | inactive | inactive | inactive | inactive | inactive | inactive | 82% (active) |  |  | inactive
Clc1ccccc1CSc1nc2ccncc2[nH]1 | inactive | inactive | inactive | inactive |  |  | inactive | inactive |  | inactive | inactive | inactive | inactive | inactive | inactive | inactive | 99% (active) | inactive |  | inactive
Cc1ccc(C)c2[nH]c(=O)c(CN(Cc3nnnn3C3CCCCC3)CC3CCCO3)cc12 (stereo not given) | inactive | inactive | inactive | inactive |  |  | inactive | inactive |  | inactive | inactive | inactive |  | inactive | inactive | inactive | 78% (active) | inactive | 33% (active) | inactive
CCCn1c(NCc2ccc(C)o2)nc2ccccc21 | inactive | inactive | inactive | inactive |  |  | inactive | inactive |  | inactive | inactive | inactive |  | inactive | inactive | inactive | 70% (active) | inactive | 30% (active) | inactive
Cc1c(CN2CCC(n3nccc3NC(=O)CCc3ccccc3)CC2)cnn1C | inactive | inactive | inactive | inactive |  | 68% (active) | inactive | inactive |  | inactive | inactive | inactive | inactive | inactive | inactive | inactive | 94% (active) |  |  | inactive
O=C(COC(=O)c1cccc([N+](=O)[O-])c1)c1ccc2c(c1)OCO2 | inactive | inactive | inactive | inactive |  | 59% (active) | inactive | inactive |  | inactive | inactive | inactive |  | inactive | inactive | inactive | 89% (active) |  | 25.3% (active) | inactive
CCOc1ccc(NC(=O)c2c[nH]n3c(=O)cc(C4CCN(C(=O)OC(C)(C)C)CC4)nc23)cc1 | inactive | inactive | inactive | inactive |  |  | inactive | inactive |  | inactive | inactive | inactive |  | inactive | inactive | inactive | 50% (active) | inactive | 43.4% (active) | inactive
Cc1ccccc1CN1CCCC(C(=O)Nc2ccccc2Oc2cccnc2)C1 (stereo not given) | inactive | inactive | inactive | inactive |  | 51% (active) | inactive | inactive |  | inactive | inactive | inactive |  | inactive | inactive | inactive | 88% (active) |  | 39.9% (active) | inactive
Cc1ccc(N(CC(=O)NC2CCCC2)C(=O)CNC(=O)c2cccs2)cc1F | inactive | inactive | inactive | inactive |  |  | inactive | inactive |  | inactive | inactive | inactive | inactive | inactive | inactive | inactive | 70% (active) | inactive |  | inactive
Cc1ccc(C(=O)C2=C(O)C(=O)N(Cc3cccnc3)C2c2ccc(Cl)c(Cl)c2)o1 (stereo not given) | inactive | inactive | inactive | inactive |  |  | inactive | inactive |  | inactive | inactive | inactive |  | inactive | inactive | inactive | 90% (active) | inactive | 32.8% (active) | inactive
O=[N+]([O-])c1cccc(-c2nnc(C3CC3)o2)c1 | inactive | inactive | inactive | inactive |  | 38% (active) | inactive | inactive |  | inactive | inactive | inactive | inactive | inactive | inactive | inactive | 68% (active) |  |  | inactive
